BCR signal inh = inhibitors of chronic active B-cell receptor signaling; AID 493014; 0.05% of 340,000 active; ABC-DLBCL IkBa-CBG/CBR reporter, luminescence ratio, 4 h; Potency, µM (highest dose often 46.1 µM), hits mostly inhibitors; active = well fitted inhibition curve with a large enough effect in the signal ratio, with a control signal flat, not every such curve was filed as active; inconclusive = small, poorly fitted or top-dose-only effect, or effect the other way, or a change in a side signal; the % refers to the signal ratio
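Cell line TMD8 (human ABC DLBCL), stably expressing tet-inducible CBG68-IkBa fusion and CBR; IMDM/0.5% FBS; cpd up to 46 uM; dox induction, 4 h, 37C/5% CO2; dual luminescence; green/red ratio; MG132 control.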
RORgamma inh = blocks mouse ROR gamma transcriptional activity. 5.4% of 310,000 active. AID 2551. P51450. Drosophila S2 Gal4-RORgamma UAS-luciferase reporter, 20 h. Potency, µM (top dose mostly 53.6 µM), most hits filed as inhibitors; also: nearly all actives have a fitted effect of over 60% in size
Target sequence (P51450 whole entry, looked up, the tested form may be a part): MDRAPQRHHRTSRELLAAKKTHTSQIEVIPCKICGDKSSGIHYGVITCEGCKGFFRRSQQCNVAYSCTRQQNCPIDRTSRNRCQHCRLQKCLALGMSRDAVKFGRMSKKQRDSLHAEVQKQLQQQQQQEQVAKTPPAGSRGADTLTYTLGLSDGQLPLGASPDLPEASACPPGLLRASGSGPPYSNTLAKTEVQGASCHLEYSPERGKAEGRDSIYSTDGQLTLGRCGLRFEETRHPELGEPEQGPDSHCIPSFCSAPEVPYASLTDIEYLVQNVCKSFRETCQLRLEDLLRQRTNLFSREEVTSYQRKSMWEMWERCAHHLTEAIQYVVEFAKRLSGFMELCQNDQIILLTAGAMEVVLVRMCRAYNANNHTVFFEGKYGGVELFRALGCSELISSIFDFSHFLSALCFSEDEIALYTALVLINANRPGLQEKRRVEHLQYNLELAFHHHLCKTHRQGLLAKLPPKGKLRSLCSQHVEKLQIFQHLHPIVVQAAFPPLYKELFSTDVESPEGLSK
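Luciferase reporter read in Schneider cells carrying Gal4-RORγ (mouse) and UAS-Photinus luciferase; cells given compound 1 h before 700 uM copper sulfate induction, then incubated 20 h at ambient temperature.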
SW480 rereplic = inducers of DNA re-replication in SW480 colon cancer cells; SW480 DNA re-replication, Hoechst DNA content imaging, 48 h; Potency, µM (highest dose often 46.1 µM), hits mostly activators; 1.8% of 340,000 active; AID 624297; also: nearly all actives have a fitted effect of over 55% in size
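Cells (250 per well) received 23 nL compound or DMSO by pin tool and were kept 48 hr at 37 C, 5% CO2. Nuclei were then stained with Hoechst for 40 min and scanned for DNA content.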
Giardia kill = kills Giardia lamblia; Giardia lamblia trophozoite viability; activity change, % at 7.66 µM, hits read low; 0.15% of 340,000 active; AID 540267; in the data active = activity change below about -80%; inconclusive = between about -30% and that limit;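 also: parasites exposed to compound for two days anaerobically before the ATP read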
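Viability, read as ATP luminescence: trophozoites at 100 cells/well, compound added, 48 hrs anaerobic at 37 deg C, then 15-30 min room-temperature development before reading.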
MCF10A rerep = DNA re-replication induction in MCF 10a cells | MCF 10A DNA re-replication, Hoechst nuclear intensity, 48 h | Potency, µM (doses to about 46.1 µM), actives largely listed as activators | 2.9% of 350,000 active | AID 624296; also: nearly all actives have a fitted effect of over 50% in size
VP16 counter = Gal4-VP16 reporter inhibition counter-screen; AID 2546; 3.5% of 310,000 active; Potency, µM (titrated, usually from 53.6 µM), usual class: inhibitors; Drosophila S2 Gal4-VP16 UAS-luciferase, luminescence, 20 h;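 also: Gal4-VP16 expression switched on by copper sulfate through the metallothionein promoter; nearly all actives have a fitted effect of over 50% in size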
Large screens that a line does not name were inactive. Most compounds without a hit are left out; they make up all but 8.3% or so of the library. Unless noted, calls follow the shape of the dose curve; as a rule, active = well fitted curve in the direction sought with a large enough effect; inconclusive = small, poorly fitted or top-dose-only effect, or another doubt; inactive = no such curve, though single readings can be large; an effect the other way counts as inactive or inconclusive.

Cc1sc2ncnc(Sc3ccccc3C(=O)Nc3ccc(Br)cc3)c2c1C	BCR signal inh inconclusive, RORgamma inh 10µM, VP16 counter 8.9µM (no result: SW480 rereplic)
CC(=O)Oc1c(Cl)cc(N(C(C)=O)S(=O)(=O)c2ccccc2)c2ccccc12	SW480 rereplic 6.51µM, MCF10A rerep inconclusive (no result: BCR signal inh, RORgamma inh, VP16 counter)
Cn1nc(-c2ccccc2)c(CN2CCN(c3ncccn3)CC2)c1Cl	MCF10A rerep inconclusive
COc1ccc(C(=O)NCCNC(=O)c2ccc(OC)cc2)cc1	none (no result: BCR signal inh, RORgamma inh, VP16 counter)
O=C(Nc1c(Cl)cc(Cl)cc1-c1nc2ccccc2s1)c1ccc(Br)o1	SW480 rereplic inconclusive, MCF10A rerep inconclusive
CCN(CC)c1ccc(/C=N/NC(=O)c2ccco2)cc1	BCR signal inh inconclusive, RORgamma inh 14µM, SW480 rereplic 5.8µM, MCF10A rerep 4.1µM, VP16 counter inconclusive
O=C(Nc1ccccc1)OCCN1CCOCC1	none (no result: BCR signal inh, RORgamma inh, VP16 counter)
COc1cc(C=O)ccc1OCCCOc1ccc([N+](=O)[O-])cc1	none
CCCN(CCC)CCCNC(=O)c1cc2c(-c3ccc(OC)c(OC)c3)nn(C)c2s1	SW480 rereplic inconclusive, MCF10A rerep 18µM
COC1=C(Nc2ccc(O)cc2)C(=O)c2ccccc2C1=O	SW480 rereplic inconclusive, MCF10A rerep inconclusive
COc1cccc(C2CC(c3cccs3)=NN2C(=O)c2ccco2)c1O (stereo not drawn)	BCR signal inh inconclusive, RORgamma inh 5.6µM
O=C(NC(=S)NNC(=O)c1ccco1)c1ccc(Br)cc1	RORgamma inh 12.6µM, VP16 counter inconclusive
COc1ccc(C(=O)NC(=S)NCc2ccccc2)cc1	RORgamma inh 7.1µM, VP16 counter 22µM
Cc1nc(NC2CCCCC2)c2nc(-c3ccccc3)n(CCN3CCCCC3)c2n1	none (no result: BCR signal inh, SW480 rereplic, Giardia kill, MCF10A rerep)
C=CC(C)(C)c1c2occc2c(O)c2ccc(=O)oc12	BCR signal inh inconclusive, SW480 rereplic inconclusive, MCF10A rerep inconclusive (no result: RORgamma inh, VP16 counter)
CCCS(=O)(=O)c1c(S(=O)(=O)CCC)c2c(C)cccn2c1C(=O)OC	SW480 rereplic inconclusive, MCF10A rerep 20.6µM
NNC(=O)c1cc(Cl)ccc1Cl	BCR signal inh inconclusive, RORgamma inh 11µM, SW480 rereplic inconclusive, MCF10A rerep inconclusive
CC(=O)NCCc1c[nH]c2ccc(OCC(O)CNC(C)(C)C)cc12 (stereo not drawn)	none
COc1ccc(/C=N/n2cnc3c([nH]c4ccc(F)cc43)c2=O)cc1CN1CCCC1	MCF10A rerep inconclusive, VP16 counter 11µM
CCN(CC(=O)Nc1ccccc1OC)C(=O)c1ccc2[nH]c3c(c2c1)CC(C)CC3 (stereo not drawn)	BCR signal inh inconclusive, MCF10A rerep 18.4µM (no result: RORgamma inh, VP16 counter)
O=C(Cc1ccc(-c2ccccc2)cc1)NNC(=S)NCc1ccco1	BCR signal inh inconclusive, RORgamma inh 5.62µM, MCF10A rerep inconclusive, VP16 counter inconclusive
CCOC(=O)C1(CCOC)CCN(Cc2ccc(C3CCCCO3)s2)CC1 (stereo not drawn)	BCR signal inh inconclusive
O=C(CN1CCOCC1)N/N=C/c1c(O)ccc2ccccc12	RORgamma inh inconclusive, SW480 rereplic inconclusive, VP16 counter 1.41µM
Cc1cc(C(=O)Nc2c(C)nn(Cc3ccc(F)cc3)c2C)on1	none
CCOc1ccccc1-c1nnc2n1N=C(c1cc(OC)cc(OC)c1)CS2	RORgamma inh inconclusive (no result: BCR signal inh, SW480 rereplic, Giardia kill, MCF10A rerep)
CCNc1ncc2nc(-c3cccs3)c(=O)n(CCC#N)c2n1	none (no result: BCR signal inh, SW480 rereplic, Giardia kill, MCF10A rerep)
CC(C)(C)C(=O)NC(=S)NCCc1ccccc1	RORgamma inh 8.9µM, VP16 counter inconclusive
O=S(=O)(NCC(c1ccco1)S(=O)(=O)c1ccccc1)c1cc(F)ccc1F (stereo not drawn)	none (no result: RORgamma inh, SW480 rereplic, Giardia kill, MCF10A rerep, VP16 counter)
O=C(CSc1nnc(-c2ccco2)c(-c2ccco2)n1)Nc1ccccc1	none
COCc1nc2ccccc2n1Cc1ccc(Br)cc1	RORgamma inh 10µM, VP16 counter inconclusive
Cc1c(C(=O)c2ccc(Cl)c([N+](=O)[O-])c2)c2ccccn2c1CCC#N	BCR signal inh inconclusive
COc1cccc(/C=N/NC(=O)CCn2c3ccccc3c3ccccc32)c1	none
Cc1ccc([N+](=O)[O-])c(-c2n[nH]c(=S)n2-c2cccc(Cl)c2)c1	BCR signal inh inconclusive, RORgamma inh inconclusive
CC(C)n1cc(CN2CCN(CCc3ccccc3)C(CCO)C2)cn1 (stereo not drawn)	none
O=C(Nc1ccc2oc(=O)ccc2c1)c1ccc(-c2ccccc2[N+](=O)[O-])o1	BCR signal inh inconclusive, SW480 rereplic inconclusive, MCF10A rerep 11.6µM, VP16 counter inconclusive
COc1ccccc1NC(=O)C1=C(C)NC2=C(C(=O)CCC2)C1c1ccc2c(c1)OCO2 (stereo not drawn)	none
Oc1ccc2ccccc2c1N=Nc1ccccn1	BCR signal inh inconclusive, RORgamma inh 0.282µM, SW480 rereplic inconclusive, MCF10A rerep inconclusive, VP16 counter inconclusive
O=C(CSc1n[nH]c(-c2ccccn2)n1)Nc1ccccc1	RORgamma inh inconclusive, SW480 rereplic inconclusive, VP16 counter inconclusive
CN1CCc2c(c3cnc4cc(Cl)ccc4c3n2C)C1	none (no result: BCR signal inh, RORgamma inh, SW480 rereplic, MCF10A rerep, VP16 counter)
Cn1c(N)c(C(=O)CSc2ccc3c(c2)OCCO3)c(=O)n(C)c1=O	BCR signal inh inconclusive, RORgamma inh inconclusive, VP16 counter inconclusive
C#CCn1ccc(O)c(Cc2ccccc2)c1=O	none
COc1ccc(/C=C2\CN(Cc3ccccc3)C/C(=C\c3ccc(OC)cc3)C2=O)cc1	BCR signal inh inconclusive, MCF10A rerep 8.2µM, VP16 counter inconclusive (no result: SW480 rereplic)
CCOC(=O)/C(=C/c1ccc(N2CCC(c3ccccc3)=N2)cc1)C(C)=O	BCR signal inh inconclusive, SW480 rereplic inconclusive, MCF10A rerep inconclusive
Nc1ccc(-c2nc3ccc(N)cc3s2)cc1	BCR signal inh inconclusive, RORgamma inh inconclusive, SW480 rereplic inconclusive, Giardia kill inconclusive, MCF10A rerep inconclusive, VP16 counter 7.94µM
CNc1ccccc1C(C)(C)c1cc(-c2cc(C)cc(C)c2)no1	SW480 rereplic inconclusive, MCF10A rerep inconclusive
CCOc1ccc(N2C(=O)CC(Sc3nc(C)cc(C)n3)C2=O)cc1 (stereo not drawn)	none
O=C(c1cc(-c2cccs2)nn1-c1ccccc1)N1CCN(S(=O)(=O)c2ccccc2)CC1	SW480 rereplic inconclusive (no result: RORgamma inh, VP16 counter)
S=c1[nH]nc(CCc2nc3ccccc3[nH]2)n1-c1ccccc1	none

Screening data (PubChem BioAssay)
